Consider 69 molecules from ChEMBL document CHEMBL3988442, “University of Dundee, Small-Polar-MMV Screening Library” (2021).

The campaign covered roughly 48,000 compounds. About 13,000 (27%) showed an effect of 50% or more. The list shows a part of the results.

The subject of this assay is Wolbachia pipientis. The assay can be described thus: Anti-Wolbachia Cell-Based Screen. It counts as functional. Also noted: scale not given: in the data most compounds retested in dose-response had high values. The note with it: 5 µM.
Take `O=C(Cn1cncn1)NCC1(O)CCCc2ccccc21` (centres undefined): the “Percent Effect” value came to 1.206%.

In the case of `CCc1ccc(CCNc2ncnc3c2CCN(C(=O)C2CC2)C3)cc1`, the “Percent Effect” value was -23.9%.

Consider `COc1ccc(F)c(-c2nccn2CCN2CCCC2)c1`, for which the “Percent Effect” value is given as -4.269%.

Turning to `Cc1ccc2cccc(C(=O)N3CCN(c4cccnn4)CC3)c2n1`, the “Percent Effect” value was -2.333%.

For `CN(Cc1cnn(-c2ccccc2)n1)CC1CCCN1c1cccnn1` (centres undefined), the “Percent Effect” value is reported as 15.2%.

Take `c1cn(CCn2cnnc2)c(-c2cc3n(n2)CCCNC3)n1`: the “Percent Effect” value is listed as -4.741%.

Consider `Cc1nc[nH]c1CN1C[C@@H]2CC[C@H](C1)N(C(=O)CCNS(C)(=O)=O)C2`, for which the “Percent Effect” value is -6.405%.

`O=C(O)C(F)(F)F.O=C(c1cccc(O)c1)N1CCC2(CCN2c2ncccn2)C1` (centres undefined): the “Percent Effect” value turned out to be 103.8%.

Take `Cc1ccc(N2Cc3cnn(C)c3C(COCC3CC3)C2)nn1.O=C(O)C(F)(F)F.O=C(O)C(F)(F)F` (centres undefined): the “Percent Effect” value is 105.5%.

For the molecule `c1ccc(CN2CCC(CNc3ncnc4c3CCNCC4)CC2)cc1`, the “Percent Effect” value came out at 97.41%.

`CC(=O)N[C@@H]1CN(C(=O)c2cnccn2)C[C@H]1c1ccc(C)cc1`: the “Percent Effect” value turned out to be 4.61%.

For `O=C(Nc1cn[nH]c1)N(CCCO)C1CCc2ccccc21` (centres undefined), the “Percent Effect” value is given as -15.52%.

Regarding `CN(Cc1ccccc1OC(F)(F)F)C(=O)C1CC1`, the “Percent Effect” value is 0.731%.

For `CCCS(=O)(=O)N1CCC2(CC1)CC(N1CCCC1)c1ccccc12.O=C(O)C(F)(F)F` (centres undefined), the “Percent Effect” value is listed as 11.6%.

Turning to `CCc1nccn1CCC(=O)N1CC[C@@H](c2sccc2C)[C@H](O)C1`, the “Percent Effect” value is -1.934%.

On to `CN1CCN(c2cc(CNC(=O)c3ccc(=O)n(C)c3)ccn2)CC1`, for which the “Percent Effect” value is 6.282%.

Consider `Fc1ccc2[nH]c(CO[C@H]3CN(CC4CC4)C[C@H]3F)nc2c1`, for which the “Percent Effect” value turned out to be -6.025%.

Turning to `Cn1cc(C2=NOC(C(=O)NC3(c4cccc(F)c4)CCCC3)C2)cn1` (centres undefined), the “Percent Effect” value stood at 105.1%.

Consider `Cn1cc(C(=O)NCCCN2CCCCCC2=O)c(-c2cccnc2)n1`, for which the “Percent Effect” value is -24.83%.

As for `O=C(NCc1cccc(N2CC=CC2)c1)NC1CC1`, the “Percent Effect” value is reported as 1.832%.

For the molecule `CN1CCOC(C(=O)Nc2ccc3c(c2)nc(C(C)(C)C)n3C)C1` (centres undefined), the “Percent Effect” value is 1.099%.

For `Cc1cc(C)nc(Nc2cccc(C3CCCN(CCO)C3)n2)n1` (centres undefined), the “Percent Effect” value stood at 75.7%.

In the case of `CCCn1cnnc1CNC(=O)C1COc2ccc(OC)cc2C1` (centres undefined), the “Percent Effect” value was determined as -4.97%.

As for `COc1cc(N2CCc3ncnc(-c4ccncc4)c3CC2)ncn1.O=C(O)C(F)(F)F`, the “Percent Effect” value is 4.079%.

As to `O=c1cc(-c2ccccc2)nc2n1CCCCC2`, the “Percent Effect” value came out at 110.3%.

On to `Cc1ccccc1S(=O)(=O)N1CCCCC1c1ccn[nH]1` (centres undefined), for which the “Percent Effect” value is reported as 0.4281%.

Turning to `Cn1ccc(C(=O)NCc2ccccc2CN2CCCC2)cc1=O`, the “Percent Effect” value is 88.78%.

For `CCc1ncc(-c2nccn2-c2cccc(CC(=O)O)c2)cn1`, the “Percent Effect” value is recorded as -3.277%.

With `CO[C@H]1[C@@H]2CC[C@H]1CN(c1nc(C)nc3ccsc13)C2`, the “Percent Effect” value is 116.9%.

As for `CNC(=O)[C@@H]1[C@H]2CN(Cc3ccoc3)CCN2C[C@H]1c1ccccc1`, the “Percent Effect” value amounted to 117.2%.

As to `O=c1[nH]nc(CNCc2ccc(OC34CCCN(CC3)C4)cc2)[nH]1` (centres undefined), the “Percent Effect” value stood at 93.23%.

Turning to `CNC(=O)c1ccc2c(OC)n(C)nc2c1`, the “Percent Effect” value came out at 2.989%.

Consider `COC(=O)C(NC(=O)COC1CCCCC1)c1ccccc1` (centres undefined), for which the “Percent Effect” value is given as 3.192%.

With `Cc1cnn(CC2CCCCN2C(=O)c2cccnc2N(C)C)c1` (centres undefined), the “Percent Effect” value was determined as 94.82%.

Take `COc1ccccc1S(=O)(=O)N1CCC(Oc2cccnn2)CC1`: the “Percent Effect” value is recorded as -12.85%.

As to `O=C(O)C1c2nc[nH]c2CCN1Cc1ccc(-c2ccccc2)s1` (centres undefined), the “Percent Effect” value is recorded as -13.4%.

Take `O=C(NCc1ccccc1OCC1CC1)C1CCOC1` (centres undefined): the “Percent Effect” value is on record as -26.71%.

`COC(=O)c1ccc(NC(=O)[C@@H]2CCCN2C(=O)c2ccco2)s1`: the “Percent Effect” value was -1.409%.

As for `CC(C)N1CCCC1c1nc(N(C)C)ncc1I` (centres undefined), the “Percent Effect” value worked out at 51.47%.

For `CCOCCC(=O)NCc1ccnc(NC2CC2)c1`, the “Percent Effect” value was -81.15%.

As to `CC(NC(=O)CCn1c(=O)oc2ccccc21)c1ccccn1` (centres undefined), the “Percent Effect” value stood at 132.8%.

In the case of `O=C1CCCc2nccc(-c3ccccc3)c21`, the “Percent Effect” value was -3.137%.

For the molecule `CCn1cc2c(n1)C(COC)CN(C(=O)COc1ccccc1C)C2` (centres undefined), the “Percent Effect” value is on record as -8.136%.

For `CCCn1cc(NC(=O)c2cccc(CN3CC[C@H](O)C3)c2)nn1`, the “Percent Effect” value was 12.98%.

Turning to `Cc1nonc1NC(=O)CCn1cc(Br)ccc1=O`, the “Percent Effect” value worked out at -2.489%.

Consider `CCO[C@H]1COC[C@@H]1NC(=O)c1c[nH]nc1C1CCCCC1`, for which the “Percent Effect” value was -0.7852%.

On to `CCC(C)n1cnc(S(=O)(=O)N(C)C)c1` (centres undefined), for which the “Percent Effect” value is listed as -2.659%.

`NC(=O)C(NC(=O)CCc1ccc(Cl)s1)c1ccccc1` (centres undefined): the “Percent Effect” value amounted to 7.544%.

On to `Cc1nc[nH]c1CN1CCOC(CCNC(=O)c2ccsc2)C1` (centres undefined), for which the “Percent Effect” value is 3.165%.

Take `O=C(Nc1ccccc1)C1CCN(C(=O)COc2ccccc2F)CC1`: the “Percent Effect” value is listed as 17.88%.

As to `COc1ccc(CCN2CCc3c(nc(C4CC4)n3C)C2)cc1`, the “Percent Effect” value is reported as -1.016%.

In the case of `Cc1cc(S(=O)(=O)N2CCC(S(C)(=O)=O)CC2)ccc1F`, the “Percent Effect” value is reported as -10.45%.

Regarding `COc1cccc2c1OCC(C(=O)NCc1nc3c(s1)CCCC3)C2` (centres undefined), the “Percent Effect” value was -11.26%.

For `Cc1n[nH]c(C2CN(CCCOc3cccc(Cl)c3)CCO2)n1` (centres undefined), the “Percent Effect” value is listed as 17.53%.

As to `Cc1ccoc1C(=O)N1CC[C@H]2C[C@H](c3nnc(C4CC4)o3)O[C@@H]2C1`, the “Percent Effect” value was 102.2%.

`CN1CCOC(CN(C(=O)CCCn2cccn2)c2nccs2)C1` (centres undefined): the “Percent Effect” value was 81.94%.

Turning to `O=C(CCc1ccncc1)NCc1csc(Br)c1`, the “Percent Effect” value is given as 90.69%.

Consider `CC(Cc1ccsc1)NC(=O)c1cc(N2CCNC2=O)ccc1F` (centres undefined), for which the “Percent Effect” value was determined as -0.338%.

`c1csc(-c2nc(CN3CCOC(Cn4cccn4)C3)co2)c1` (centres undefined): the “Percent Effect” value is 6.391%.

Take `O=C(c1cccc2c1OCO2)N1CCCC1Cn1cccn1` (centres undefined): the “Percent Effect” value is reported as -0.6849%.

`CCNC(=O)C1CCN(Cc2ccc(C(=O)Nc3cnns3)cc2)C1` (centres undefined): the “Percent Effect” value is reported as 106%.

In the case of `Cc1cccc(S(=O)(=O)NC(=O)CN(C)Cc2ccccc2)c1`, the “Percent Effect” value was -8.063%.

In the case of `O=C(COC1CCCCC1)N1CCN(C(=O)Cc2ccccn2)CC1`, the “Percent Effect” value is reported as -7.801%.

In the case of `Cc1ccc2nc(CN(Cc3ccc(C)o3)C(C)C)cc(=O)n2c1`, the “Percent Effect” value is recorded as -6.244%.

Consider `CN(Cc1nc(-c2cccs2)no1)Cc1nc2c(s1)CCCC2`, for which the “Percent Effect” value is recorded as -10.58%.

`O=C(CCC1CCN(Cc2ncc[nH]2)CC1)Nc1ccccc1Cl`: the “Percent Effect” value is given as 0.1939%.

On to `CCCS(=O)(=O)N1CC[C@H]2OCC[C@@]2(c2nnc(C)o2)C1`, for which the “Percent Effect” value is listed as -9.465%.

`O=C(CSC1=NS(=O)(=O)c2cc(F)ccc2N1)c1ccccc1`: the “Percent Effect” value is given as 100.3%.

`Cc1cccc(C)c1NC(=O)c1cccc(N(C)S(C)(=O)=O)c1C`: the “Percent Effect” value is recorded as 108.1%.
